For 13 compounds, growth results are on record in PubChem BioAssay (NCI).

Test systems include DU-145 prostate; K-562 leukemia; MALME-3M melanoma; MDA-MB-231 breast; RXF 393 renal; SF-268 CNS; SF-295 CNS; SF-539 CNS; UACC-257 melanoma; M14 melanoma.
Assay in all cases: NCI-60 one-dose screen, 48 h (100 = growth as untreated, 0 = no growth, -100 = all killed)
Conditions in all cases: 10 µM unless noted

SMILES strings stand for the structures. About 83,000 compounds went through this panel and 20% of them were active in at least one assay; those are over-represented in the sample as a whole.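 How to read the values: 0–100, growth inhibition (40 = 60% inhibited); 0, no net growth; -100 to 0, cell death (-40 = 40% of starting cells died; -100 = all dead).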 Values without a mark were called inactive. The source made the active and inactive calls. How the source made its calls: active means growth percent below 10; inactive means the rest.

As for `COc1ccc2nc3ccc(OC)cc3c(SCCCN)c2c1`, the growth in the experiment on DU-145 prostate was 19.8%; with K-562 leukemia it was -33.6% (active); in the experiment with MALME-3M melanoma it was 95%; in the experiment on MDA-MB-231 breast, 102%; in the experiment on RXF 393 renal, 49.1%; in the experiment on SF-268 CNS, 94.1%. The growth with SF-295 CNS is 95.9%; in the experiment on SF-539 CNS, 108%; in the experiment on UACC-257 melanoma, 105%; in the experiment with M14 melanoma, 81%.
As to `CC1(C)CCC(S(=O)(=O)c2ccc3c(c2)/C(=N\O)c2cc(S(=O)(=O)N4CCC(O)(c5cccc(C(F)(F)F)c5)CC4)ccc2-3)CC1`, the growth in the experiment on DU-145 prostate is -83.8% (active); in the experiment with K-562 leukemia it was -70.2% (active); in the experiment on MALME-3M melanoma, -79% (active); in the experiment with MDA-MB-231 breast, -68.7% (active); with RXF 393 renal, -85.4% (active); in the experiment with SF-268 CNS, -71.2% (active). For the same compound, the growth was -64.8% (active) in the experiment with SF-295 CNS, -82.1% (active) in the experiment on SF-539 CNS, -69.9% (active) with UACC-257 melanoma and -74.8% (active) with M14 melanoma.
With `N#Cc1cccc(-c2c(-c3ccc4ccccc4c3)oc3ccccc3c2=O)c1`, the growth in the experiment with DU-145 prostate is 77.1%; in the experiment with K-562 leukemia, 11.5%; in the experiment with MALME-3M melanoma, 48.7%; with MDA-MB-231 breast it was 55.7%; in the experiment on RXF 393 renal it was 81.7%; with SF-268 CNS, 65.8%. Also, the growth is 34.2% in the experiment on SF-295 CNS, 43.4% in the experiment on SF-539 CNS, 58.2% in the experiment with UACC-257 melanoma and 6.18% (active) in the experiment on M14 melanoma.
With `COc1ccc2[nH]cc(-c3nc(-c4c[nH]c5ccncc45)cs3)c2c1`, the growth in the experiment on DU-145 prostate was 32.9%; in the experiment with K-562 leukemia it was -37.9% (active); with MALME-3M melanoma it was -77.5% (active); in the experiment with MDA-MB-231 breast it was -35% (active); in the experiment on RXF 393 renal it was -0.983% (active); in the experiment with SF-268 CNS, 65.3%. Further, the growth in the experiment with SF-295 CNS is -57.1% (active); in the experiment on SF-539 CNS it was -83.4% (active); in the experiment on UACC-257 melanoma it was 82%; with M14 melanoma, -74% (active).
`Nc1ncnc2c1N=C(c1ccc3c(c1)OCO3)CC(c1ccc([N+](=O)[O-])cc1)N2` (stereo not given): the growth was 96.8% with DU-145 prostate; 96.5% in the experiment on K-562 leukemia; 108% in the experiment with MALME-3M melanoma; 55.9% in the experiment on MDA-MB-231 breast; 50.4% in the experiment on RXF 393 renal; 86.2% in the experiment with SF-268 CNS. For the same compound, the growth with SF-295 CNS is 296%; in the experiment on SF-539 CNS, 86.8%; with UACC-257 melanoma, 77.8%; in the experiment on M14 melanoma, 92.2%.
Turning to `COc1ccc(/C=C2\COc3ccc(O)cc3C2=O)c(OC)c1OC`, the growth with DU-145 prostate was 46.2%; in the experiment on K-562 leukemia, 17.7%; in the experiment with MALME-3M melanoma, 78.2%; with MDA-MB-231 breast it was 82.9%; in the experiment with RXF 393 renal, 111%; with SF-268 CNS it was 93.4%. The growth with SF-295 CNS is 98.3%; in the experiment on SF-539 CNS, 81.6%; with UACC-257 melanoma, 97.2%; in the experiment with M14 melanoma, 86%.
As to `CCCCC(=O)Nc1ncc(Cc2ccc(Cl)cc2)s1`, the growth is 89% in the experiment with DU-145 prostate; 37.5% in the experiment with K-562 leukemia; 81.3% with MALME-3M melanoma; 62.3% in the experiment with MDA-MB-231 breast; 56.4% with RXF 393 renal; 79.6% with SF-268 CNS. Besides, the growth with SF-295 CNS was 74.6%; in the experiment on SF-539 CNS, 73.5%; in the experiment with UACC-257 melanoma, 80.7%; in the experiment with M14 melanoma it was 61.1%.
As for `Nc1nc2c([nH]1)c1[nH]c3ccccc3c1c1[nH]c3ccccc3c21`, the growth with DU-145 prostate was 50.2%; with K-562 leukemia it was -41.6% (active); with MALME-3M melanoma, -72.4% (active); in the experiment with MDA-MB-231 breast, -38.7% (active); in the experiment with RXF 393 renal, -7.44% (active); in the experiment on SF-268 CNS it was 71.9%. Further, the growth in the experiment with SF-295 CNS was 42.8%; with SF-539 CNS it was 55.6%; in the experiment on UACC-257 melanoma, 103%; in the experiment with M14 melanoma it was -68.9% (active).
On to `CO[C@]12C=C/C(=C(/C(=O)OCc3cccnc3)C(=O)CCCCCCCC[C@@]3(OC)C=C/C(=C(/C(=O)OCc4cccnc4)C(=O)CCCCCCCC1)O3)O2`, for which the growth in the experiment on DU-145 prostate was 20%; in the experiment on K-562 leukemia, 1.46% (active); in the experiment with MALME-3M melanoma it was -31.2% (active); with MDA-MB-231 breast, 13.9%; in the experiment with RXF 393 renal, -87.2% (active); in the experiment with SF-268 CNS, 9% (active). Besides, the growth is -0.607% (active) in the experiment with SF-295 CNS, 3% (active) in the experiment with SF-539 CNS, 33.6% in the experiment on UACC-257 melanoma and 3.57% (active) with M14 melanoma.
For the compound `OCc1cccc(-c2ccc3ncc(-c4nc(NC5CC5)ncc4F)n3c2)c1`, the growth with DU-145 prostate was 2.04% (active); in the experiment with K-562 leukemia it was 4.91% (active); in the experiment on MALME-3M melanoma, -69% (active); in the experiment with MDA-MB-231 breast it was -15.6% (active); in the experiment with RXF 393 renal, -44.3% (active); in the experiment on SF-268 CNS it was -24.5% (active). Besides, the growth is 4.24% (active) with SF-295 CNS, -61.2% (active) in the experiment with SF-539 CNS, -29.9% (active) with UACC-257 melanoma and -39.4% (active) in the experiment with M14 melanoma.
`COP(=O)(OC)C(C)(C)CC(=O)CC(C#N)(C#N)C(C#N)C#N`: the growth in the experiment with DU-145 prostate is 113%; in the experiment with K-562 leukemia, 91.1%; in the experiment with MALME-3M melanoma, 96.8%; with MDA-MB-231 breast, 100%; with RXF 393 renal, 97.8%; in the experiment on SF-268 CNS, 98%. The growth with SF-295 CNS is 101%; in the experiment with SF-539 CNS, 102%; with UACC-257 melanoma, 103%; with M14 melanoma, 96.2%.
`Cc1cc(Cl)ccc1NC(=O)c1cc2ccccc2cc1O`: the growth in the experiment with DU-145 prostate is 31.1%; with K-562 leukemia, 9.93% (active); in the experiment on MALME-3M melanoma it was 7.3% (active); in the experiment with MDA-MB-231 breast, 23.7%; with RXF 393 renal it was 28%; with SF-268 CNS, 30.8%. The growth in the experiment on SF-295 CNS was 8.91% (active); in the experiment on SF-539 CNS, 22.6%; in the experiment on UACC-257 melanoma it was -5.38% (active); in the experiment on M14 melanoma it was 30.4%.
Consider `O=C(O)[C@@H]1c2ccccc2-c2ccccc2[C@H]1C(=O)O`, for which the growth was 115% in the experiment with DU-145 prostate; 98% in the experiment on K-562 leukemia; 96.8% with MALME-3M melanoma; 105% in the experiment on MDA-MB-231 breast; 102% in the experiment with RXF 393 renal; 105% in the experiment on SF-268 CNS. Besides, the growth was 98.8% with SF-295 CNS, 98.4% in the experiment with SF-539 CNS, 80.6% in the experiment on UACC-257 melanoma and 92.5% in the experiment with M14 melanoma.
